Data published in PubChem BioAssay AID1159580 (chemical genetic matrix, 2015).
“And” between values parts separate entries of the source, which are not always exact repeats. Equal values may be shown once. In all, about 5,500 compounds went through this assay and about 2,000 (36%) were called active. Another 18% or so got no clear call; they are omitted. Rule as the data show it: active = normalized growth mostly below about 0.91 (no sharp cut-off); inconclusive = no clear call, values can overlap the other calls; inactive = mostly above about 0.92. The list shows a part of the results.

Experiment: chemical genetic growth profiling, strain panel (AID 1159580);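 also: tested at 20 µM; growth read once vehicle control cultures reached saturation at 30 °C; 1 = growth at the plate median or of vehicle wells; lower values mean less growth of the strain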
Details: growth OD

Measured: normalized growth

CCCCCCCCC(=O)NCc1ccc(O)c(OC)c1
inactive: S. cerevisiae deletion strains, locus YJR075W, strain HOC1, stronger effect = lower value 0.989 and 0.961 | S. cerevisiae deletion strains, locus YKL009W, strain mrt4, stronger effect = lower value 0.955 | S. cerevisiae deletion strains, locus YKL068W, stronger effect = lower value 0.986 | S. cerevisiae deletion strains, locus YKL085W, strain MDH1 (second series), stronger effect = lower value 0.987 | S. cerevisiae deletion strains, locus YKL085W, strain MDH1, stronger effect = lower value 0.987 | S. cerevisiae deletion strains, locus YKL160W, strain elf1, stronger effect = lower value 0.985 | S. cerevisiae deletion strains, locus YKL190W, strain CNB1, stronger effect = lower value 0.999 | S. cerevisiae deletion strains, locus YKR001C, strain vps1, stronger effect = lower value 0.983 | S. cerevisiae deletion strains, locus YKR026C, strain gcn3, stronger effect = lower value 0.979 | S. cerevisiae deletion strains, locus YKR091W, strain srl3, stronger effect = lower value 0.999 | S. cerevisiae deletion strains, locus YLL001W, strain dnm1, stronger effect = lower value 1 | S. cerevisiae deletion strains, locus YLL026W, stronger effect = lower value 1 | S. cerevisiae deletion strains, locus YLL041C, strain sdh2, stronger effect = lower value 1 | S. cerevisiae deletion strains, locus YLR027C, strain aat2, stronger effect = lower value 1.01 | S. cerevisiae deletion strains, locus YLR039C, strain RIC1, stronger effect = lower value 1 | S. cerevisiae deletion strains, locus YLR058C, strain SHM2, stronger effect = lower value 0.984 | S. cerevisiae deletion strains, locus YLR102C, strain apc9, stronger effect = lower value 0.987 | S. cerevisiae deletion strains, locus YLR113W, strain HOG1, stronger effect = lower value 1.01 | S. cerevisiae deletion strains, locus YLR221C, strain rsa3, stronger effect = lower value 1.01 | S. cerevisiae deletion strains, locus YLR258W, strain gsy2, stronger effect = lower value 0.989 | S. cerevisiae deletion strains, locus YLR262C, strain YPT6 (second series), stronger effect = lower value 1.02 | S. cerevisiae deletion strains, locus YLR262C, strain YPT6, stronger effect = lower value 1.01 | S. cerevisiae deletion strains, locus YLR268W, strain sec22, stronger effect = lower value 0.97 | S. cerevisiae deletion strains, locus YLR320W, strain mms22, stronger effect = lower value 0.997 | S. cerevisiae deletion strains, locus YLR330W, strain CHS5, stronger effect = lower value 0.985 | S. cerevisiae deletion strains, locus YLR342W, strain FKS1 (second series), stronger effect = lower value 0.966 | S. cerevisiae deletion strains, locus YLR342W, strain FKS1, stronger effect = lower value 1.03 | S. cerevisiae deletion strains, locus YLR357W, strain rsc2, stronger effect = lower value 1.12 | S. cerevisiae deletion strains, locus YLR370C, strain arc18, stronger effect = lower value 0.993 | S. cerevisiae deletion strains, locus YLR371W, strain rom2, stronger effect = lower value 0.985 | S. cerevisiae deletion strains, locus YLR384C, strain iki3, stronger effect = lower value 1 | S. cerevisiae deletion strains, locus YLR418C, strain cdc73, stronger effect = lower value 0.989 | S. cerevisiae deletion strains, locus YML016C, strain PPZ1, stronger effect = lower value 0.978 | S. cerevisiae deletion strains, locus YML032C, strain rad52, stronger effect = lower value 0.97 | S. cerevisiae deletion strains, locus YML120C, strain ndi1, stronger effect = lower value 0.992 | S. cerevisiae deletion strains, locus YML124C, strain tub3, stronger effect = lower value 0.975 | S. cerevisiae deletion strains, locus YMR058W, strain fet3, stronger effect = lower value 1 | S. cerevisiae deletion strains, locus YMR078C, strain ctf18, stronger effect = lower value 0.977 | S. cerevisiae deletion strains, locus YMR125W, strain sto1, stronger effect = lower value 1.05 | S. cerevisiae deletion strains, locus YMR129W, stronger effect = lower value 1.02 | S. cerevisiae deletion strains, locus YMR205C, strain PFK2, stronger effect = lower value 0.961 | S. cerevisiae deletion strains, locus YMR223W, strain ubp8, stronger effect = lower value 0.965 | S. cerevisiae deletion strains, locus YMR231W, strain pep5, stronger effect = lower value 1.01 | S. cerevisiae deletion strains, locus YMR263W, strain SAP30, stronger effect = lower value 0.998 | S. cerevisiae deletion strains, locus YMR307W, strain GAS1, stronger effect = lower value 1.07 and 0.979 | S. cerevisiae deletion strains, locus YNL067W, strain RPL9B, stronger effect = lower value 0.995 | S. cerevisiae deletion strains, locus YNL071W, strain lat1, stronger effect = lower value 0.976 | S. cerevisiae deletion strains, locus YNL128W, strain TEP1, stronger effect = lower value 0.999 and 0.969 | S. cerevisiae deletion strains, locus YNL153C, strain GIM3, stronger effect = lower value 0.997 | S. cerevisiae deletion strains, locus YNL175C, strain NOP13, stronger effect = lower value 0.972 | S. cerevisiae deletion strains, locus YNL183C, strain NPR1, stronger effect = lower value 0.93 | S. cerevisiae deletion strains, locus YNL197C, strain WHI3, stronger effect = lower value 0.963 | S. cerevisiae deletion strains, locus YNL209W, strain ssb2, stronger effect = lower value 0.995 | S. cerevisiae deletion strains, locus YNL224C, strain SQS1, stronger effect = lower value 0.984 | S. cerevisiae deletion strains, locus YNL233W, strain BNI4, stronger effect = lower value 0.988 | S. cerevisiae deletion strains, locus YNL248C, strain rpa49, stronger effect = lower value 1.06 | S. cerevisiae deletion strains, locus YNL250W, strain rad50, stronger effect = lower value 0.975 | S. cerevisiae deletion strains, locus YNL271C, strain bni1, stronger effect = lower value 0.983 | S. cerevisiae deletion strains, locus YNL298W, strain CLA4, stronger effect = lower value 0.966 | S. cerevisiae deletion strains, locus YNL307C, strain MCK1, stronger effect = lower value 0.955 | S. cerevisiae deletion strains, locus YNL322C, strain KRE1 (second series), stronger effect = lower value 0.998 | S. cerevisiae deletion strains, locus YNL322C, strain KRE1, stronger effect = lower value 0.994 and 0.983 | S. cerevisiae deletion strains, locus YNR049C, strain mso1, stronger effect = lower value 1.02 | S. cerevisiae deletion strains, locus YNR052C, strain pop2, stronger effect = lower value 0.992 | S. cerevisiae deletion strains, locus YOL006C, strain TOP1, stronger effect = lower value 0.927 | S. cerevisiae deletion strains, locus YOL012C, strain htz1 0.863 | S. cerevisiae deletion strains, locus YOL147C, strain pex11, stronger effect = lower value 0.991 | S. cerevisiae deletion strains, locus YOR001W, strain rrp6, stronger effect = lower value 1.01 | S. cerevisiae deletion strains, locus YOR061W, strain CKA2, stronger effect = lower value 0.988 | S. cerevisiae deletion strains, locus YOR069W, strain VPS5, stronger effect = lower value 0.983 | S. cerevisiae deletion strains, locus YOR070C, strain gyp1, stronger effect = lower value 0.982 | S. cerevisiae deletion strains, locus YOR080W, strain dia2, stronger effect = lower value 1.01 | S. cerevisiae deletion strains, locus YOR083W, strain WHI5 (second series), stronger effect = lower value 0.998 | S. cerevisiae deletion strains, locus YOR083W, strain WHI5, stronger effect = lower value 0.988 | S. cerevisiae deletion strains, locus YOR106W, strain vam3, stronger effect = lower value 1 | S. cerevisiae deletion strains, locus YOR136W, strain idh2, stronger effect = lower value 0.981 | S. cerevisiae deletion strains, locus YOR144C, strain elg1, stronger effect = lower value 0.989 | S. cerevisiae deletion strains, locus YOR184W, strain ser1, stronger effect = lower value 0.939 | S. cerevisiae deletion strains, locus YOR231W, strain MKK1, stronger effect = lower value 0.988 | S. cerevisiae deletion strains, locus YOR265W, strain rbl2, stronger effect = lower value 1.01 | S. cerevisiae deletion strains, locus YOR270C, strain vph1, stronger effect = lower value 0.969 | S. cerevisiae deletion strains, locus YOR290C, strain snf2, stronger effect = lower value 0.978 | S. cerevisiae deletion strains, locus YOR316C, strain cot1, stronger effect = lower value 0.98 | S. cerevisiae deletion strains, locus YPL051W, strain arl3, stronger effect = lower value 0.987 | S. cerevisiae deletion strains, locus YPL055C, strain LGE1, stronger effect = lower value 1.01 | S. cerevisiae deletion strains, locus YPL078C, strain atp4, stronger effect = lower value 0.969 | S. cerevisiae deletion strains, locus YPL106C, strain sse1, stronger effect = lower value 1.04 | S. cerevisiae deletion strains, locus YPL240C, strain hsp82, stronger effect = lower value 1 | S. cerevisiae deletion strains, locus YPL241C, strain CIN2, stronger effect = lower value 0.978 and 0.994 | S. cerevisiae deletion strains, locus YPL256C, strain CLN2, stronger effect = lower value 1 | S. cerevisiae deletion strains, locus YPR119W, strain clb2, stronger effect = lower value 0.989 | S. cerevisiae deletion strains, locus YPR141C, strain kar3, stronger effect = lower value 0.98 | S. cerevisiae deletion strains, locus YPR163C, strain tif3, stronger effect = lower value 0.989 | S. cerevisiae deletion strains, locus YPR167C, strain met16, stronger effect = lower value 0.986 | S. cerevisiae deletion strains, strain wtn01, stronger effect = lower value 0.984 | S. cerevisiae strains, strain wild type, stronger effect = lower value 1
